Values without a mark were called inactive. Results filed as inconclusive are left out. Entries that show only a call come without a potency. Activity calls are given as the source filed them. Unless noted, calls follow the shape of the full dose curve.
Assays:
[1] = Nuclear factor erythroid 2-related factor 2/antioxidant responsive element (Nrf2/ARE) small molecule agonists: qHTS cell viability counter screen in human keratinocytes (AID 1919968; active = well fitted curve in the direction sought with a large enough effect in the repeat runs; an effect the other way counts as inactive or inconclusive; also: nearly all actives have a fitted effect of over 55% in size)
In short: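 HaCaT ARE reporter line, 1,500 cells/well; 5 h settle, 37 C/5% CO2; cpd in DMSO pinned; 23 h exposure; CellTiter-Fluor, 1 h; fluorescence.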

[2] = Nuclear factor erythroid 2-related factor 2/antioxidant responsive element (Nrf2/ARE) small molecule agonists: luciferase reporter gene qHTS assay in human keratinocytes (AID 1919969); also: nearly all actives have a fitted effect of over 35% in size
[3] = target: Gonadotropin-releasing hormone receptor (Homo sapiens) (UniProt P30968); assay: Human gonadotropin-releasing hormone receptor (GnRHR) small molecule agonists, calcium flux assay in GnRHR-HEK293 cells (AID 1920063); also: nearly all actives have a fitted effect of over 35% in size
Gonadotropin-releasing hormone receptor (Homo sapiens), sequence (P30968 whole entry, looked up): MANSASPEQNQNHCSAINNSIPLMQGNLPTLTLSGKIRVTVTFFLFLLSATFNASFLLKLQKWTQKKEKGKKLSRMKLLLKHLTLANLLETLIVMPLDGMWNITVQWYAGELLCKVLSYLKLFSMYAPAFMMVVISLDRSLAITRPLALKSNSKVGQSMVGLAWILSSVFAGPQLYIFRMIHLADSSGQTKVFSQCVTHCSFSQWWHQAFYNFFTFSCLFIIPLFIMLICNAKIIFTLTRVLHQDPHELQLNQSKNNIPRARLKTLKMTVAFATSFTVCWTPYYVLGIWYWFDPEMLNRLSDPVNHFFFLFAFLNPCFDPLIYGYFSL
In short: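 GnRHR-HEK293, 1500 cells/well, 18 h 37 C/5% CO2; Ca dye 1 h 37 C; cpd pinned (DMSO), agonist mode; kinetic FL 480/540, 3 min, 1 s reads; 15 conc, n=3.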

[4] = target: KiSS-1 receptor (Homo sapiens) (UniProt Q969F8); assay: Human kisspeptin (KISS1R) small molecule agonists, calcium flux assay in KISS1R-HEK293 cells (AID 1920064; active = well fitted curve in the direction sought with a large enough effect in the repeat runs; an effect the other way counts as inactive or inconclusive)
KiSS-1 receptor (Homo sapiens), sequence (Q969F8 whole entry, looked up): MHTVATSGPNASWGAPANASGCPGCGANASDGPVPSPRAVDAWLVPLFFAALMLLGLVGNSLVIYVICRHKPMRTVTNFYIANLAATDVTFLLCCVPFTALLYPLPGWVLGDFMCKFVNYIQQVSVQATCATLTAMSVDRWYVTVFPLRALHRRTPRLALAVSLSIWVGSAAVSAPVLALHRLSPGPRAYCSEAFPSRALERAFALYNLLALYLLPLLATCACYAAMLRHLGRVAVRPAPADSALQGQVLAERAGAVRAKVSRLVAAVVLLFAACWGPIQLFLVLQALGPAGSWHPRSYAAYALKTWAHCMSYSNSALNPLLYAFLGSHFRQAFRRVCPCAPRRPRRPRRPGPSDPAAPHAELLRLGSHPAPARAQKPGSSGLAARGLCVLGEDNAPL
In short: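 Stable human KISS1R HEK293 line; 18 h plating, 37 C/5% CO2; calcium dye 1 h 37 C; compound pin transfer; kinetic fluorescence Ex/Em 480/540, 3 min.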

[5] = G protein-coupled receptor (GPCR) small molecule agonists, calcium flux assay: HEK293 wild type cell line counter screen (AID 1920065)
In short: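 Kinetic fluorescence at Ex/Em 480/540, recorded every second over 3 min, served as the read-out after compound addition. Each compound was tested at 15 concentrations in triplicate on cells pre-loaded with calcium dye for 1 h.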

[6] = p53 small molecule agonists, cell-based qHTS assay with human liver microsomes (AID 1963577);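 also: p53 response element beta-lactamase reporter cells with liver microsomes plus NADPH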
In short: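 p53RE-bla cells; 5 h settle, 37 C/5% CO2; cpd + HLM 0.5 mg/mL + NADPH 0.5 mg/mL (final); 16 h 37 C; LiveBLAzer 2 h RT dark; fluorescence readout.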

[7] = p53 small molecule agonists, cell-based qHTS assay with rat liver microsomes: qHTS cell viability counter screen (AID 1963580); also: nearly all actives have a fitted effect of over 45% in size
In short: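 HCT-116 p53RE-bla, 4,000 cells/well, 5 h pre-incubation; cpd + rat liver microsomes 0.5 mg/mL + NADPH 0.5 mg/mL (final); 16 h, 37 C; CellTiter-Glo, 30 min RT; luminescence.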

[8] = p53 small molecule agonists, cell-based qHTS assay: qHTS cell viability counter screen (AID 1963581); also: nearly all actives have a fitted effect of over 45% in size
In short: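 HCT-116 p53RE-bla cells, 4,000/well, plated 5 h before compound pin transfer; 16 h at 37 C; bla substrate 2 h RT; then CellTiter-Glo, 30 min RT, luminescence.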

[9] = p53 small molecule agonists, cell-based qHTS assay (AID 1963582; active = well fitted activation curve with a large enough effect in the signal ratio in the repeat runs, not every such curve was filed as active; the % refers to the signal ratio; also: potency is read from the fitted curve at half-maximal effect)
In short: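 Reporter line: p53RE-bla. Pre-incubation 5 h, 37 C, 5% CO2; compound (DMSO, pin tool) 16 h, 37 C; B/G FRET substrate 2 h RT; fluorescence intensity read.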

[10] = target: 5-hydroxytryptamine receptor 2A (Homo sapiens) (UniProt P28223); assay: 5-hydroxytryptamine receptor 2A (HTR2A) small molecule antagonists, cell-based qHTS assay (AID 1963586); also: nearly all actives have a fitted effect of over 45% in size
5-hydroxytryptamine receptor 2A (Homo sapiens), sequence (P28223 whole entry, looked up): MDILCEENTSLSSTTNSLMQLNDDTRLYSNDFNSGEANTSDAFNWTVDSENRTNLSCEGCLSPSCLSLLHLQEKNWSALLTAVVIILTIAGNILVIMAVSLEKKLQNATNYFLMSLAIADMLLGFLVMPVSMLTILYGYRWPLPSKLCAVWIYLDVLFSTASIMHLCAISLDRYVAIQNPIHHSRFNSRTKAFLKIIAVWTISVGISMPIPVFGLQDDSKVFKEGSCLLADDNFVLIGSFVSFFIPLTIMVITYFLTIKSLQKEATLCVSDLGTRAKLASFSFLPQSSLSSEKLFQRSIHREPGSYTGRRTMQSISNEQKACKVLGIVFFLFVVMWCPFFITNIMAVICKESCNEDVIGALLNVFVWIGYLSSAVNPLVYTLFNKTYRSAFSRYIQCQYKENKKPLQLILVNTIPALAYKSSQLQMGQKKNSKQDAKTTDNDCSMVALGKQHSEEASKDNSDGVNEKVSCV
In short: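 Antagonist-mode intracellular calcium assay: DOI (4 nM) added after 5 min compound pre-incubation at room temperature to dye-loaded HTR2A-CHO cells. Fluorescence followed for 3 min, sampled every second.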

[11] = target: 5-hydroxytryptamine receptor 2A (Homo sapiens) (UniProt P28223); assay: 5-hydroxytryptamine receptor 2A (HTR2A) small molecule agonists, cell-based qHTS assay (AID 1963587); also: nearly all actives have a fitted effect of over 30% in size
In short: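 Kinetic calcium-flux fluorescence (2 min, 1 sec intervals) after compound addition in agonist mode. HTR2A-CHO cells were cultured 18 h, then dye-loaded 1 h at 37 C.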

[12] = target: Muscarinic acetylcholine receptor M1 (Homo sapiens) (UniProt P11229); assay: Cholinergic receptor muscarinic 1 (CHRM1) small molecule antagonists, cell-based qHTS assay (AID 1963588); also: nearly all actives have a fitted effect of over 40% in size
Muscarinic acetylcholine receptor M1 (Homo sapiens), sequence (P11229 whole entry, looked up): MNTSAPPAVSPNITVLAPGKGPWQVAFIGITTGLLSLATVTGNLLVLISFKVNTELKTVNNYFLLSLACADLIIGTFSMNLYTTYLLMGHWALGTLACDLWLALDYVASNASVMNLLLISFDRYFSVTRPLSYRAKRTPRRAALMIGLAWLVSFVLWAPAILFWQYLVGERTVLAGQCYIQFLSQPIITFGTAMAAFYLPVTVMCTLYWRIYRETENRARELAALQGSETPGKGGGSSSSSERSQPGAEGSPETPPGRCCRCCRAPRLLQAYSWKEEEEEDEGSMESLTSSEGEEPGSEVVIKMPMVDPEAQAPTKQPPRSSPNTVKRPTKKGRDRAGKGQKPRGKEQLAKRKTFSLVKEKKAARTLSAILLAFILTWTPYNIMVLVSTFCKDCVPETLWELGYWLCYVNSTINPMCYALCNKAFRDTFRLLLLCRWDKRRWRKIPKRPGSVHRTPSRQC
In short: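 CHRM1-CHO calcium-flux assay, antagonist mode. Cells were seeded 18 h, dye-loaded 1 h at 37 C and given compound for 5 min at RT, then acetylcholine was added at 50nM. FDSS fluorescence was read 3 min; 15 concentrations, three runs.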

[13] = target: Muscarinic acetylcholine receptor M1 (Homo sapiens) (UniProt P11229); assay: Cholinergic receptor muscarinic 1 (CHRM1) small molecule agonists, cell-based qHTS assay (AID 1963589); also: nearly all actives have a fitted effect of over 35% in size
In short: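 Human M1 in stable CHO line; 18 h plating, 1 h dye load 37 C; cpd added (agonist mode); Ca2+ fluorescence kinetic read, 1 s intervals; 15 conc, 3 runs.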

[14] = target: Beta-2 adrenergic receptor (Homo sapiens) (UniProt P07550); assay: Adrenergic beta2 receptor (ADRB2) small molecule antagonists, cell-based qHTS assay (AID 1963592); also: series mostly up to about 92 µM; nearly all actives have a fitted effect of over 50% in size
Beta-2 adrenergic receptor (Homo sapiens), sequence (P07550 whole entry, looked up): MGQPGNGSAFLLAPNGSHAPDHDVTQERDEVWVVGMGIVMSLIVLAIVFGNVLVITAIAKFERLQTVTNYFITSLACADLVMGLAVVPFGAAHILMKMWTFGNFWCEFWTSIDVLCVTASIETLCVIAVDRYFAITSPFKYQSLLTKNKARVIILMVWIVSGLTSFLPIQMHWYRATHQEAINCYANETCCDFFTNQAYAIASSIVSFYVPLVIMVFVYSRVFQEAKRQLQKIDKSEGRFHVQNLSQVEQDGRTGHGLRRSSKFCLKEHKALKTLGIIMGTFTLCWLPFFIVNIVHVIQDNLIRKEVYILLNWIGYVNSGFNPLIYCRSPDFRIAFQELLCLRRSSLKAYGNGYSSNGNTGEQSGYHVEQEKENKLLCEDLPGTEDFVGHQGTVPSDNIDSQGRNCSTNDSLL
In short: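 Cells (CHO, stable ADRB2 overexpression) incubated 18-20hr at 37C; compounds added from DMSO; agonist mix (1nM isoproterenol, 100uM IBMX, 25uM Ro-20-1724) added; 0.5hr RT; d2-cAMP and anti-cAMP-cryptate added; 1hr RT; 665/615 nm read.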

[15] = target: Beta-2 adrenergic receptor (Homo sapiens) (UniProt P07550); assay: Adrenergic beta2 receptor (ADRB2) small molecule agonists, cell-based qHTS assay (AID 1963593);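 also: CHO cells stably overexpressing human ADRB2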
In short: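 CHO cells stably over-expressing ADRB2 were plated overnight at 37C, then dosed with compounds plus a stimulation mix containing 100uM IBMX and 25uM Ro-20-1724 for 0.5hr at room temperature. cAMP was measured by HTRF competition, 1hr.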

[16] = target: D(2) dopamine receptor (Homo sapiens) (UniProt P14416); assay: Dopamine D2 receptor (DRD2) small molecule agonists, cell-based qHTS assay (AID 1963594); also: nearly all actives have a fitted effect of over 35% in size
D(2) dopamine receptor (Homo sapiens), sequence (P14416 whole entry, looked up): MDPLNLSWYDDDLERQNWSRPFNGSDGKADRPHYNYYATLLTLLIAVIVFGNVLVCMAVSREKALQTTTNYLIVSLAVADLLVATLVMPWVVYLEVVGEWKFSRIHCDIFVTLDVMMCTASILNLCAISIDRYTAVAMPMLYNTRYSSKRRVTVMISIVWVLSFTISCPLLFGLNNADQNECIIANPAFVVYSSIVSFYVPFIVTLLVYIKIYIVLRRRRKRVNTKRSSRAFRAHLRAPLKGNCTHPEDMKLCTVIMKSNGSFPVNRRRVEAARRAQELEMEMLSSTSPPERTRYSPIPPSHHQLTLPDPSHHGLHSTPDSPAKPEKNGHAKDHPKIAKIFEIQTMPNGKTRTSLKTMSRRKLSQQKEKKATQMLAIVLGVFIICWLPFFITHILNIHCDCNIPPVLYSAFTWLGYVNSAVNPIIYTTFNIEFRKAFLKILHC
In short: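 cAMP accumulation in DRD2-HEK293 cells measured by HTRF after 1 h detection; compounds added 10 min before NKH477 (200nM […]) forskolin-analogue stimulation, 30 min at room temperature, with Ro20-1724 present at 0.1 mM final.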

[17] = target: D(2) dopamine receptor (Homo sapiens) (UniProt P14416); assay: Dopamine D2 receptor (DRD2) small molecule antagonists, cell-based qHTS assay (AID 1963595; active = well fitted inhibition curve with a large enough effect in the signal ratio in the repeat runs, with a control signal flat; the % refers to the signal ratio)
In short: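 Readout: HTRF cAMP, cAMP-d2 competing with cellular cAMP for anti-cAMP cryptate, read after 1 h. Cells: DRD2-HEK293. Conditions: 0.1 mM Ro20-1724, 12 nM quinpirole, 200 nM NKH477, 30 min RT.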

[18] = cAMP Responsive Elements (CRE) small molecule agonists, cell-based qHTS assay (AID 1963590)
In short: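 HEK 293T CRE-bla, 2,000 cells/well, 18 h preincubation 37 C/5% CO2; cpds (DMSO) pinned, 3 h; LiveBLAzer B/G FRET substrate, 2 h RT.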

[19] = cAMP Responsive Elements (CRE) small molecule antagonists, cell-based qHTS assay (AID 1963591; active = well fitted inhibition curve with a large enough effect in the signal ratio in the repeat runs, not every such curve was filed as active; the % refers to the signal ratio)
In short: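 Beta-lactamase reporter read by FRET substrate (LiveBLAzer B/G) after 2 h at room temperature. CRE-bla HEK293T cells had received compound plus 0.25 uM (final) NKH477 for 3 h at 37 °C.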

[20] = p53 small molecule agonists, cell-based qHTS assay with rat liver microsomes (AID 1963578)
In short: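 Rat liver microsome activation: microsomes 0.5 mg/mL, NADPH 0.5 mg/mL final; p53RE-bla cells, 16 h 37 C; LiveBLAzer readout, 2 h RT dark.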

| Compound | Potency [1] | Potency [2] | Potency [3] | outcome [4] | outcome [5] | Potency [6] | Potency [7] | Potency [8] | Potency [9] | Potency [10] | Potency [11] | Potency [12] | Potency [13] | Potency [14] | Potency [15] | Potency [16] | Potency [17] | Potency [18] | Potency [19] | Potency [20] |
| --- | --- | --- | --- | --- | --- | --- | --- | --- | --- | --- | --- | --- | --- | --- | --- | --- | --- | --- | --- | --- |
| CC(=O)OC1CCCCC1C(C)(C)C (centres undefined) | inactive | inactive | inactive | inactive | inactive | inactive | inactive | inactive | inactive | inactive | inactive | inactive | inactive | inactive | inactive | inactive | inactive |  |  |  |
| CCOC(=O)[C@H](CCc1ccccc1)N[C@@H](C)C(=O)N1CCC[C@H]1C(=O)O | inactive | inactive | inactive | inactive | inactive | inactive | inactive | inactive | inactive |  |  |  |  | inactive |  | inactive | inactive |  |  |  |
| CCC(CC)(CC(=O)Nc1cccc(/C=C/c2nc(C3CCC3)cs2)c1)C(=O)O | inactive | inactive | inactive | inactive | inactive | inactive | inactive | inactive | inactive |  | inactive | inactive | inactive | inactive |  | inactive | inactive |  |  |  |
| CCC(CO)(CO)COCC(CC)(CO)CO | inactive | inactive | inactive | inactive | inactive | inactive | inactive | inactive | inactive | inactive | inactive | inactive |  | inactive |  | inactive | inactive | inactive | inactive |  |
| CCc1nccnc1C | inactive | inactive | inactive | inactive | inactive | inactive | inactive | inactive | inactive | inactive | inactive | inactive | inactive | inactive |  | inactive | inactive | inactive | inactive |  |
| NS(=O)(=O)c1cc2c(cc1Cl)CN(C1CCCCC1)C2=O | inactive | inactive | inactive | inactive | inactive | inactive |  | inactive | inactive |  | inactive |  | inactive | inactive | inactive | inactive | inactive |  |  | inactive |
| CC(C)CC(=O)C1C(=O)c2ccccc2C1=O | inactive | inactive | inactive | inactive | inactive | inactive |  | inactive | inactive | inactive | inactive | inactive | inactive | inactive | inactive | inactive | inactive |  | inactive | inactive |
| N=c1ccn2c(n1)O[C@H]1[C@H](O)[C@@H](CO)O[C@H]12 | inactive | inactive | inactive | inactive | inactive | inactive | inactive | inactive | 1.45 µM (active) | inactive | inactive | inactive | inactive | inactive |  | inactive | inactive |  | inactive |  |
| Cc1cc(NC(=O)C2=C(O)c3ccccc3S(=O)(=O)N2C)no1 | inactive | inactive | inactive | inactive | inactive | inactive | inactive | inactive | inactive |  | inactive | inactive | inactive |  | inactive | inactive | inactive | inactive | inactive |  |
| Cc1ccccc1N1CCN(CCc2nnc3n2CCCC3)CC1 | inactive | inactive | inactive | inactive | inactive | inactive | inactive | inactive | inactive |  |  |  |  | inactive | inactive | inactive | inactive | inactive | inactive |  |
| C=CN1CCCCCC1=O | inactive | inactive | inactive | inactive | inactive | inactive | inactive | inactive | inactive | inactive | inactive | inactive | inactive |  |  |  |  |  | inactive |  |
| COC(=O)C(c1ccccc1Cl)N1CCc2sccc2C1 (centres undefined) | inactive | inactive | inactive | inactive | inactive | inactive | inactive | inactive | inactive |  |  |  |  | inactive | inactive | inactive | inactive |  |  |  |
| CCCCCCCCCCCCSC | inactive | inactive | inactive | inactive | inactive | inactive | inactive | inactive | inactive | inactive | inactive | inactive | inactive | inactive |  | inactive | inactive | inactive | inactive |  |
| Clc1cccnc1 | inactive | inactive | inactive | inactive | inactive | inactive | inactive | inactive | inactive | inactive | inactive | inactive | inactive | inactive |  | inactive | inactive | inactive | inactive |  |

From PubChem BioAssay (Tox21)
